# According to PubChem BioAssay AID1626 (SRMLSC, 2009):
# Hit rate of the full screen: of about 220,000 compounds, about 2,000 (0.91%) were called active. Another 2% or so got no clear call; they are omitted. No stated cut-off is given here; in the data, inconclusive means inhibition above about 80% without an active follow-up result; inactive means below that; test concentration not stated here. Only a sample is shown. Results with a measured potency or affinity are listed apart.
# Test: M. tuberculosis H37Rv growth inhibitors, H37Rv strain (AID 1626);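 further: bacteria incubated seven days before Alamar blue readout; 0% = bacteria only wells and 100% = bacteria with antibiotic wells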
# Details: stronger effect = higher value, concentration not given here
row,SMILES,inhibition
1,O=C(O)c1cccc(Cn2c(Cl)c(/C=N/NC(=O)c3cccc(O)c3)sc2=O)c1,-13.5% (inactive)
2,Cc1ccc(NC(=O)CCC(=O)c2cccs2)c(O)c1,-1.47% (inactive)
3,CCOC(=O)c1cc(-c2ccccc2)nc2ccc(C)cc12,29.4% (inactive)
4,CCS(=O)(=O)Nc1cccc(-c2ccc3nnc(C)n3n2)c1,-7.2% (inactive)
5,Cc1ccc2nc(-c3ccc(NS(C)(=O)=O)cc3)cc(-c3ccccc3)c2c1,64.5% (inactive)
6,Cc1ccc2nc(-c3ccncc3)cc(-c3ccccc3)c2c1,9.15% (inactive)
7,COC(=O)[C@@H]1CCCN1C(=O)CCc1nnc(C2CCCCC2)o1,3.78% (inactive)
8,COc1ccc(NC(=O)O/N=C2/CCCc3ccc(OC)cc32)cc1,-0.42% (inactive)
9,O=S(=O)(Cc1cc(N2CCOCC2)nc(-c2ccccn2)n1)c1ccccc1,2.59% (inactive)
10,Cc1nc(CSc2ccc(Cl)cc2)cc(N2CCOCC2)n1,-2.98% (inactive)
11,O=C(Nc1ccc2c(c1)OCO2)c1ccc(S(=O)(=O)N2CCCC2)cc1,-0.32% (inactive)
12,CCOc1ccc(NC(=O)c2ccc(CNc3c(N4CCCC4)c(=O)c3=O)cc2)cc1,67.9% (inactive)
13,Nc1nccc(/C=C/c2c(F)cccc2Cl)n1,0.04% (inactive)
14,CCOc1cc(/C=C/c2ccc3cccc([N+](=O)[O-])c3n2)cc(Cl)c1O,0.72% (inactive)
15,Fc1cccc(F)c1/C=C/c1ccc2ccccc2n1,7.53% (inactive)
16,CC(=O)Oc1c(Cl)cc(Cl)cc1/C=C/c1ccc2ccccc2n1,21.1% (inactive)
17,Clc1ccccc1OCc1nn[nH]n1,-3.82% (inactive)
18,Cn1cc2cccc([N+](=O)[O-])c2n1,-0.35% (inactive)
19,O=C(/C=C/c1ccco1)Nc1ccc2c(c1)OCO2,2.3% (inactive)
20,Nc1nc(N2CCN(c3ccc(Cl)cc3)CC2)n[nH]1,6.82% (inactive)
21,CCCCc1ncc(CN2CCCC(C(=O)c3ccc(SC)cc3)C2)[nH]1 (configuration not stated),1.38% (inactive)
22,CSc1ccc(C(=O)C2CCCN(Cc3ccn[nH]3)C2)cc1 (configuration not stated),2.84% (inactive)
23,CCOC(=O)c1cc(-c2ccco2)nc2c1c(C)nn2-c1cccc(Cl)c1,-0.03% (inactive)
24,O=C(NCC1CCCCC1)c1cc([N+](=O)[O-])ccc1N1CCOCC1,6.09% (inactive)
25,CC(NC(=O)c1ccccc1Br)c1ccc2c(c1)CCCC2 (configuration not stated),6.54% (inactive)
26,CC(NC(=O)c1ccc(F)cc1)c1ccc2c(c1)CCCC2 (configuration not stated),1.58% (inactive)

row,SMILES,inhibition
1,CCC(Sc1ncnc2c1nnn2-c1ccc(F)cc1)C(=O)OC (configuration not stated),66.9% (inactive)
2,CCOC(=O)C(CC)Sc1ncnc2c1nnn2-c1ccc(F)cc1 (configuration not stated),10.4% (inactive)
3,Cc1cc(C)cc(NC(=O)NCc2c(-c3ccccc3)noc2C)c1,1.42% (inactive)
4,CCOc1ccc(NC(=O)c2ccccc2O)cc1,6.33% (inactive)
5,CCOc1ccc(NC(=O)C(CC)NC(=O)c2ccccc2CO)cc1 (configuration not stated),3.2% (inactive)
6,CN(C)/C=N/c1cc(=O)n(Cc2ccccc2)c(=O)n1C,-11.1% (inactive)
7,COc1ccc2oc(=O)c(-c3nc4ccccc4o3)cc2c1,2.35% (inactive)
8,COc1ccc(-c2nnc(-c3cc4c(ccc5ccccc54)oc3=O)o2)cc1,-4.32% (inactive)
9,O=c1oc2ccc3ccccc3c2cc1-c1nnc(-c2ccccc2)o1,77.2% (inactive)
10,O=c1oc2ccccc2cc1-c1nc2ccccc2o1,8.96% (inactive)
11,C=CCn1c(-c2ccccc2)nc2nc3ccccc3nc21,5.61% (inactive)
12,CNC(=O)CSc1nnc(-c2ccncc2)n1Cc1ccccc1,-4.15% (inactive)
13,CCOC(=O)CSC1=N/C(=C\c2cc(OC)c(OC)c(OC)c2)C(=O)N1C,0.23% (inactive)
14,CCC1Oc2ccc(C)cc2N(Cc2cccc(C)c2)C1=O (configuration not stated),17.5% (inactive)
15,CN(Cc1ncc[nH]1)C(=O)c1cc(COc2c(F)cccc2F)on1,0.91% (inactive)
16,Cc1ccc(/C=C/C(=O)N2CC(C)CC(C)C2)o1 (configuration not stated),15.8% (inactive)
17,CC1CN(C(=O)/C=C/c2ccc([N+](=O)[O-])s2)CC(C)O1 (configuration not stated),6.46% (inactive)
18,O=C(/C=C/c1cccs1)N1CCCCC1,12.9% (inactive)
19,O=C(/C=C/c1ccccc1[N+](=O)[O-])N1CCCCC1,3.44% (inactive)
20,CCc1nc2ccccc2n1Cc1ccc(F)cc1,3.76% (inactive)
21,CCOC(=O)N1CCC(NC(=O)Cn2cc3c(n2)CCCC3)CC1,-5.16% (inactive)
22,Cc1ccccc1C(C(=O)NC1CCCCC1)N(C(=O)CNC(=O)c1ccco1)c1cccnc1 (configuration not stated),2.42% (inactive)
23,NC1=NCC(O)=C1c1nc2ccccc2[nH]1,4.96% (inactive)
24,CCCCN(C)CC(O)Cn1cc(/C=C/C(=O)c2cccs2)c2ccccc21 (configuration not stated),32.9% (inactive)
25,O=Cc1cn(CC(O)CN2CCCCC2)c2ccccc12 (configuration not stated),-4.08% (inactive)
26,COc1ccc(C(=O)/C=C/c2cn(CC(O)CN3CCN(C)CC3)c3ccccc23)cc1OC (configuration not stated),-1.8% (inactive)

row,SMILES,inhibition
1,Cc1ccc(C(=O)/C=C/c2cn(CC(O)CN3CCOCC3)c3ccccc23)cc1 (configuration not stated),78.3% (inactive)
2,O=C(/C=C/c1cn(CC(O)CN2CCOCC2)c2ccccc12)c1cccs1 (configuration not stated),4.21% (inactive)
3,COc1ccc(C(=O)/C=C/c2cn(CC(O)CN3CCOCC3)c3ccccc23)cc1 (configuration not stated),15.2% (inactive)
4,C=CCNC(=O)c1ccc(-c2ccc([N+](=O)[O-])cc2)o1,2.72% (inactive)
5,COc1cccc(/C=C2\SC(=S)N(NC(=O)c3ccncc3)C2=O)c1,-9.97% (inactive)
6,O=C(NCc1csc(-c2cccs2)n1)Nc1ccc(F)cc1F,-1.75% (inactive)
7,Cc1cc(C)n(CC(O)Cn2c3ccc(Cl)cc3c3cc(Cl)ccc32)c(=O)n1 (configuration not stated),3.67% (inactive)
8,OCCNCC(O)Cn1c2ccccc2c2ccccc21 (configuration not stated),3.13% (inactive)
9,OCCn1c(-c2ccccc2)csc1=Nc1ccccc1,3.23% (inactive)
10,CCOc1ccc(N=c2scc(-c3ccc(OC)cc3)n2CCO)cc1,27.6% (inactive)
11,Cc1cc(C)cc(C(=O)NCCCc2ccccc2)c1,-1.21% (inactive)
12,CCN(CC)C(=O)C1CCCN(Cc2sccc2C)C1 (configuration not stated),-5.07% (inactive)
13,Cc1nc(N)nc(COc2ccccc2)n1,-5.7% (inactive)
14,CCc1nc(N2CCC(C)CC2)c2oc3ccccc3c2n1,21.7% (inactive)
15,CCc1nc(N2CCCCC2)c2oc3ccccc3c2n1,22.4% (inactive)
16,O=C(NCCCn1ccnc1)C(=O)NCC(c1cccnc1)N1CCN(c2ccccc2)CC1 (configuration not stated),0.94% (inactive)
17,COC(=O)/C(=N/Nc1ccccc1)N1CCCc2ccccc21,38.7% (inactive)
18,ClC(=C\c1ccccc1)/C=N/N1CCN(c2ccccn2)CC1,-1.5% (inactive)
19,CC(=O)Nc1ccc(NC(=O)CSc2ccc([N+](=O)[O-])cn2)cc1,-4.39% (inactive)
20,O=C(CSc1ccccn1)Nc1ccc2c(c1)OCCO2,-16.3% (inactive)
21,CSc1ncccc1C(=O)Nc1nnc(C2CC2)s1,0.73% (inactive)
22,O=C(Nc1nnc(SCc2c(Cl)cccc2Cl)s1)c1ccc2ncsc2c1,29.9% (inactive)
23,CCSc1nnc(NC(=O)c2cnccn2)s1,2.03% (inactive)
24,CCSc1nnc(NC(=O)c2cccnc2Cl)s1,-8.72% (inactive)
25,O=C(Nc1nnc(SCc2ccc(F)cc2)s1)c1cccnc1Cl,7.86% (inactive)
26,Cc1cnc(C(=O)Nc2nnc(C)s2)cn1,-5.75% (inactive)

row,SMILES,inhibition
1,O=C(Nc1nnc(C2CC2)s1)c1ccncc1,-4.03% (inactive)
2,CC(=O)Nc1nnc(SCc2ccc(F)cc2)s1,1.23% (inactive)
3,COc1ccc(N2CCN(C(=O)C(C)(C)Oc3ccc(Cl)cc3)CC2)cc1,10.8% (inactive)
4,CCCCn1c(/C=C/c2ccco2)nc2ccccc21,-4.08% (inactive)
5,CN(CCC(=O)Nc1ccc2c(c1)OCO2)Cc1ccccc1,-7.11% (inactive)
6,Cc1cccc(S(=O)(=O)NNC(=O)Cc2cccn2C)c1,3.18% (inactive)
7,COc1ccccc1NC(=O)COc1ccc(Br)cc1CNCCCN1CCOCC1,-1.49% (inactive)
8,Oc1ccccc1/C=N/[n+]1ccccc1,-3.35% (inactive)
9,CCc1cc(=O)oc2cc(OCC(=O)O)c(Cl)cc12,-5.56% (inactive)
10,CCC(=O)Nc1nnc(SCc2ccc(F)cc2)s1,7.4% (inactive)
11,O=C(Nc1nnc(SCc2ccc(F)cc2)s1)c1ccco1,-8.91% (inactive)
12,CCCCNC(=O)Nc1ccccc1C(=O)Nc1ccc(OC)cc1,-1.66% (inactive)
13,CCc1cccc(NC(=O)C(NC(=O)C2CCCCC2)C(C)C)c1 (configuration not stated),-6.21% (inactive)
14,COc1ccc(C)cc1S(=O)(=O)N1c2ccccc2CC1C (configuration not stated),2.45% (inactive)
15,CCOC(=O)c1cnc(-n2nc(C)cc2C)nc1Oc1ccc(C#N)cc1,-2.96% (inactive)
16,CCOC(=O)c1cnc(-n2nc(C)cc2C)nc1NC,19.4% (inactive)
17,CCOC(=O)c1cnc(-n2nc(C)cc2C)nc1Oc1ccc(C(=O)OC)cc1,8.41% (inactive)
18,CCOC(=O)c1cnc(-n2nc(C)cc2C)nc1N1CCOCC1,-9.47% (inactive)
19,CCOC(=O)c1cnc(-n2nc(C)cc2C)nc1Nc1ccc(O)cc1,0.145% (inactive)
20,CCOC(=O)c1cnc(-n2nc(C)cc2C)nc1N(C)C,4.9% (inactive)
21,CCOC(=O)c1cnc(-n2nc(C)cc2C)nc1NNc1nc(C)cc(C)n1,71.3% (inactive)
22,CCOC(=O)c1cnc(-n2nc(C)cc2C)nc1Nc1cccc(C(=O)O)c1,7.26% (inactive)
23,O=C(O)c1cccnc1Br,1.4% (inactive)
24,Cc1ccc(/C=N/OC(=O)c2nn(C)cc2Cl)cc1,11.9% (inactive)
